Measured values published in PubChem BioAssay.

Experiments:
[1] = inhibitors of PAF-induced NFkB signaling in CF airway cells, dose response, cell-based, uHTS hits, panel, cytotoxicity readout (AID 624344); conditions: CF bronchial epithelial cells, PAF-induced NFkB reporter inhibition, with PAF, run 1; at 79 µM (top of the series) unless noted
[2] = as above; conditions: CF bronchial epithelial cells, PAF-induced NFkB reporter inhibition, with PAF, run 2; at 79 µM (top of the series) unless noted

C=CCN1c2ccccc2Sc2cnccc21
inhibition [1]: 105% | inhibition [2]: 116%

C=Cc1ccc(CC2(C)C(=O)Nc3ccc(-c4cccnc4)cc32)cc1 (stereo not drawn)
inhibition [1]: 113% | inhibition [2]: 102%

Cc1ccc(NC(=O)CSc2ncnc3ccccc23)cc1S(=O)(=O)N1CCOCC1
inhibition [1]: 110% | inhibition [2]: 98.4%

CN(Cc1ccccc1)c1ncnc(N)c1[N+](=O)[O-]
inhibition [1]: 115% | inhibition [2]: 102%

COc1ccc(-c2ccccc2[C@H]2[C@@H]3C=CC[C@@H](C)[C@@H]3C(=O)N2Cc2ccccc2)cc1
inhibition [1]: 102% | inhibition [2]: 108%

Brc1ccc2ncnc(NCc3ccco3)c2c1
inhibition [1]: 109% | inhibition [2]: 105%

ON=C1c2ccccc2-c2ccccc21
inhibition [1]: 95.8% | inhibition [2]: 106%

COc1ccc(-c2cc(NC=O)c3ncc(-c4cc(OC)c(OC)c(OC)c4)n3c2)cc1
inhibition [1]: 50.1% | inhibition [2]: 53.5%

CCOC(=O)c1c(C)[nH]c(C(=O)N/N=C/c2ccc(Br)cc2)c1C
inhibition [1]: 89.5% | inhibition [2]: 83.1%

Cc1cccc(N2CCN(C(=O)c3[nH]c(C(F)(F)F)nc3-c3ccccc3)CC2)c1C
inhibition [1]: 91.2% | inhibition [2]: 103%

CCCc1cc(-c2[nH]ncc2-c2ccc3c(c2)OCCCO3)c(O)cc1O
inhibition [1]: 108% | inhibition [2]: 102%

CC1=C(/C=C/C(C)=C/C=C/C(C)=C\C(=O)O)C(C)(C)CCC1
inhibition [1]: 100% | inhibition [2]: 71.7%

C=C1C(=O)[C@]23C[C@H]1CCC2[C@]1(C)C(=O)CC[C@@](C)(C(=O)O)C1C[C@@H]3O (stereo partly drawn)
inhibition [1]: 98.9% | inhibition [2]: 89.8%

CNc1ccc2ncc(-c3ccc(OC)c(OC)c3)n2n1
inhibition [1]: 106% | inhibition [2]: 118%

CCN(CC)CCNC(=O)c1ccc(NC(=O)C2CCN(c3ncnc4sc(C)c(C)c34)CC2)cc1
inhibition [1]: 112% | inhibition [2]: 103%

CC(=O)Nc1nc(C)c(-c2csc(Nc3cccc(C(C)=O)c3)n2)s1
inhibition [1]: 105% | inhibition [2]: 101%

N#Cc1ccsc1NC(=O)c1ccc(Cl)c([N+](=O)[O-])c1
inhibition [1]: 74% | inhibition [2]: 101%

CCc1cc(SC#N)cc(C)c1NC(=O)CCl
inhibition [1]: 107% | inhibition [2]: 99.9%

O=C(c1nnsc1S(=O)(=O)c1ccc(Cl)cc1)N1CCOCC1
inhibition [1]: 96% | inhibition [2]: 85.4%

COc1ccc(CN(C(=O)CSc2nnc(-c3c[nH]c4ccccc34)o2)c2ccc(F)cc2)cc1OC
inhibition [1]: 101% | inhibition [2]: 103%

O=C(CCC1COc2ccccc2O1)Nc1ccc(Cl)cn1 (stereo not drawn)
inhibition [1]: 104% | inhibition [2]: 112%

COc1ccccc1NS(=O)(=O)c1cccc(-n2c(O)c(C=Nc3ccccc3C(=O)O)c3ccccc3c2=O)c1
inhibition [1]: 105% | inhibition [2]: 85%

CCCCCc1cc(O)c2c(C)cc(=O)oc2c1
inhibition [1]: 112% | inhibition [2]: 99.4%

Nc1ncnc(Sc2ccc(Cl)cc2)c1[N+](=O)[O-]
inhibition [1]: 101% | inhibition [2]: 85.6%

CCOC(=O)c1[nH]c2c(c1C)C(=O)CC(c1ccco1)C2 (stereo not drawn)
inhibition [1]: 40.8% | inhibition [2]: 98.7%

CC1(C)Cc2c(ccc3ccccc23)C(=O)N1
inhibition [1]: 106% | inhibition [2]: 111%

CC(C)(C)C(=O)/C(=C/c1ccncc1)n1cncn1
inhibition [1]: 98.3% | inhibition [2]: 102%

Cc1ccc(NC(=O)c2nc[nH]c2C(=O)NCCCNC(=O)c2[nH]cnc2C(=O)Nc2ccc(C)cc2)cc1
inhibition [1]: 108% | inhibition [2]: 95.2%

Nc1nc(N)nc(-c2cc(O)ccc2O)n1
inhibition [1]: 105% | inhibition [2]: 116%

CN(C)CCCN(C(=O)CCS(=O)(=O)c1ccccc1)c1nc2cc3c(cc2s1)OCO3
inhibition [1]: 88.7% | inhibition [2]: 73%

CN(C)c1ccc(Nc2ncnc3ccc(Br)cc23)cc1
inhibition [1]: 104% | inhibition [2]: 118%

COc1ccc(C(=O)Nc2cccc(NC(=O)c3ccc(OC)c(OC)c3)n2)cc1OC
inhibition [1]: 106% | inhibition [2]: 102%

CCOc1ccc(Nc2ncnc3ccc([N+](=O)[O-])cc23)cc1
inhibition [1]: 102% | inhibition [2]: 107%

Cc1c(Cl)cccc1NC(=O)CSc1nc2ncc(Cl)cc2[nH]1
inhibition [1]: 98.5% [at 19.8 µM] | inhibition [2]: 98.7%

CN(C)c1ccc(C(C(=O)NC2CCCCC2)N(Cc2ccco2)C(=O)c2snc(C(N)=O)c2N)cc1 (stereo not drawn)
inhibition [1]: 105% | inhibition [2]: 102%

O=S(=O)(c1cccc2cnccc12)N1CCCNCC1
inhibition [1]: 116% | inhibition [2]: 105%

Cc1ccnc(NC(=O)CCCOc2cc(=O)n(C)c3ccccc23)c1
inhibition [1]: 105% | inhibition [2]: 112%

COc1ccc2c(c1)c(C(C)=O)c(C)n2-c1ccc(C(C)=O)cc1
inhibition [1]: 89.8% | inhibition [2]: 101%

O=C(Nc1ccc(N2CCN(C(=O)c3ccccc3F)CC2)cc1)c1cncc(Br)c1
inhibition [1]: 112% | inhibition [2]: 99.6%

COc1ccc2ncn(-c3ccccc3)c2c1
inhibition [1]: 104% | inhibition [2]: 101%

c1ccc2c(-c3ccc4nncn4c3)cncc2c1
inhibition [1]: 92.3% | inhibition [2]: 79%

COc1ccc(C2=Nn3c(nnc3-c3ccncc3)SC2)cc1
inhibition [1]: 81.7% | inhibition [2]: 76.5%

CCOc1ccc(-n2cc(-c3ccccc3)c3c(N4CCOCC4)ncnc32)cc1
inhibition [1]: 112% | inhibition [2]: 102%

COc1cccc(-c2ccc3ncnc(NCc4cccnc4)c3c2)c1
inhibition [1]: 103% | inhibition [2]: 100%
